# In PubChem BioAssay AID720533 (National Center for Advancing Translational Sciences (NCATS), 2013):
# Values joined by “and” are separate entries in the source; they are usually repeats but may differ in a detail not shown here. Equal values may be shown once. The campaign covered roughly 18,000 compounds. About 750 (4.2%) were called active. Another 13% or so got no clear call; they are omitted. The entries come from a sample that favours actives as a whole. Entries that show only a call come without a potency. A number with no mark means an inactive call. The call rests on the fitted dose curve; tested in HEK293 cells. Starred links: 1 amine or outer side, 2 acyl side, 3 side chain; linkers in the order of their positions; H or OH if unused. Positions of bridges follow the written chain, without caps; N, C: chain ends. Non-standard residues stand in square brackets, D forms with d. Residues, ends and D or L forms follow the SMILES beside them. *: point of attachment. X15 = NC1=N[C@@H]([C@H](N[*:1])C(=O)[*:2])C[C@H](O)N1; ΔAla(Z-3-ureido) = NC(=O)N/C=C(\N)C(=O)O; β3hOrn = NCCC[C@H](N)CC(=O)*; Dap = NC[C@H](N)C(=O)O
# Assay: qHTS for Inhibitors of binding or entry into cells for Lassa Virus
# Details: Lassa virus pseudotyped entry inhibition, cell-based qHTS; series mostly up to 49.2 µM
# Potency means the concentration at half of the fitted maximal effect.
Compound,"activity change, negative = inhibition",Potency
CCOC(=O)C1=NO[C@@]2(C=C(Br)C(=O)[C@H]3O[C@H]32)C1,inactive,–
CC(C)CNc1cccc2c1S(=O)(=O)N[C@H](CC(C)C)CO2,inactive,–
O=C(Nc1ccc(C(=O)O)c(O)c1)c1ccccc1,inactive,–
CCCCCCCCCCCC(=O)O[C@H](CC(=O)O)C[N+](C)(C)C,inactive,–
COC(=O)C12C[C@@H](C)C3C(C)C(c4ccccc4C31)N2C(=O)C(F)(F)F (stereo partly specified),4.36% [at 8.59 µM],–
CCN(CC)CCCN=C1NC(c2ccccc2)C(C(=O)OC)=C(C)N1CC (stereo unspecified),9.38% [at 8.59 µM],–
COc1cc(=O)n2c(c1C(=O)NC(C)c1ccco1)CCN(C(=O)c1cn3ccc(C)cc3n1)CC2 (stereo unspecified),inactive,–
CO[C@]1(NC(=O)CSC(F)F)C(=O)N2C(C(=O)O)=C(CSc3nnnn3CCO)CO[C@H]21,inactive,–
COc1ccc(-n2c(CNC(=O)c3cc(C(F)(F)F)ccc3Cl)nnc2SC)cc1,inactive,–
O=Cc1c(Cl)cccc1Cl,inactive,–
COC(=O)c1ccccc1-c1cc(C)cc2c1OC(CNC(=O)C1CCOC1)C2 (stereo unspecified),inactive,–
CCCCC/C=C\C/C=C\CCCCCCCCCC(=O)NCC(=O)O,inactive,–
Cc1csc(-c2coc3cc(O[C@@H]4O[C@H](CO)[C@@H](O)[C@@H](O)[C@H]4O)ccc3c2=O)n1,inactive,–
Cc1cc2oc(=O)cc(-c3ccccc3)c2c(C)c1/C=C/c1ccc(F)cc1,inactive,–
c1ccc2c(c1)[I+]c1ccccc1-2,–,0.891 µM (active)
NNc1nnc(Cc2ccncc2)c2ccccc12,inactive,–
COC12CC[C@@]3(C[C@@H]1C(C)(O)C(C)(C)C)[C@H]1Cc4ccc(O)c5c4[C@@]3(CCN1CC1CC1)[C@H]2O5 (stereo partly specified),–,28.2 µM (active)
COC(=O)c1c(OCc2ccc(F)cc2)cc(=O)n2c1CCN(Cc1ccc3cccnc3c1)CC2,inactive,–
CC(O)[C@@H](N)C(=O)O (stereo partly specified),inactive,–
COC(=O)C(C(=O)OC)[C@@H](NC=O)c1ccccc1,inactive,–
COc1ccc(CCC(=O)c2c(O)cc(OC3OC(CO)C(O)C(O)C3O[C@@H]3OC(C)C(O)C(O)C3O)cc2O)cc1O (stereo partly specified),inactive,–
O=C1OCCN1C(=O)[C@H]1[C@H](c2ccc(F)cc2)C(c2ccccc2)=NN1c1ccc(Br)cc1,inactive,–
Cc1ccc(-c2nn(CC(C)(C)C)c3ncnc(N)c23)cc1,inactive,–
COC1=C[C@H](C(=O)NCCNC(C)=O)[C@H](C)[C@@H](c2ccccc2)CC1=O,-0.439% [at 8.59 µM],–
COCCN1C(=S)NC(c2cccc(F)c2)C(C(=O)OC)=C1C (stereo unspecified),11% [at 8.59 µM],–
COC1CC(OC2CC[C@@]3(C=O)C4CC[C@]5(C)C(C6=CC(=O)OC6)CC[C@@]5(O)C4CC[C@]3(O)C2)OC(C)C1O (stereo partly specified),–,0.282 µM (active)

Compound,"activity change, negative = inhibition",Potency
CCC1CN(CCNC(=O)c2cccnc2C)Cc2cc(OC)ccc2O1 (stereo unspecified),inactive,–
CC[N+](C)(CC)CCC[n+]1c(-c2ccccc2)c2cc(N)ccc2c2ccc(N)cc21,–,3.16 µM (active)
CCCCN1C[C@H](c2ccc(Br)cc2)[C@@H](CC(=O)Nc2ccc(Br)cc2)C1=O,inactive,–
O=C(C=Cc1ccccc1)Nc1cccc(C(=O)N2CCCCC2)c1,inactive,–
C[C@@H](O)[C@@H]1NC(=O)[C@H](CCCCN)NC(=O)[C@H](Cc2c[nH]c3ccccc23)NC(=O)[C@H](Cc2ccccc2)NC(=O)[C@H](Cc2ccccc2)NC(=O)[C@H](CC(N)=O)NC(=O)[C@H](CCCCN)NC(=O)[C@@H](NC(=O)[C@@H]2CCCN2)CSSC[C@@H](C(=O)N[C@@H](CCCCN)C(=O)O)NC(=O)[C@H](CO)NC(=O)[C@H](CO)NC(=O)[C@H](Cc2ccccc2)NC1=O (H-PCKNFFWKTFSSCK-OH; disulfide 2-13),inactive,–
O=C1NC(CC(=O)N2CCC(n3c(C4CCC4)nc4cccnc43)CC2)c2ccccc21 (stereo unspecified),inactive,–
COCC(=O)Nc1cc(C(=O)N2CCCC(c3ccccc3)CC2)c2c(c1)nc(-c1ccncc1)n2C (stereo unspecified),inactive,–
Nc1ncnc2c1ncn2C1CC(O)C(CO)O1 (stereo unspecified),inactive,–
C#C[C@]1(OC(=O)CCCCCC)CC[C@H]2[C@@H]3CCC4=CC(=O)CC[C@@H]4[C@H]3CC[C@@]21C,–,31.6 µM (active)
CCCCCCN1C[C@H](O)[C@@H](n2cc(COC(=O)c3ccccc3)nn2)C[C@H]1c1ccc(Cl)cc1,inactive,–
O=c1c(CN2CCOc3ccc(CN4CCC(Oc5cccnc5)CC4)cc3C2)coc2ccccc12,inactive,–
Nc1nccc(-c2c(-c3ccc(F)cc3)ncn2CCCN2CCOCC2)n1,inactive,–
C=C(C)C1CC=C(CO)CC1 (stereo unspecified),inactive,–
CC(=O)c1c(O)c(C)c(O)c(Cc2c(O)c3c(c(C(=O)/C=C/c4ccccc4)c2O)OC(C)(C)C=C3)c1O,inactive,–
COC(=O)C1=C(C)N(Cc2ccccc2)C(=NCCc2ccccn2)NC1c1cccc(C(F)(F)F)c1 (stereo unspecified),-11.6% [at 8.59 µM],–
Cc1c(O)cc(O)c2c(=O)c(-c3ccc(O)cc3)coc12,inactive,–
C[C@@H]1C[C@H]2CC[C@H](O2)[C@H](C)C(=O)O[C@@H](C)C[C@@H]2CC[C@@H](O2)[C@@H](C)C(=O)O[C@H](C)C[C@H]2CC[C@H](O2)[C@H](C)C(=O)O[C@@H](C)C[C@@H]2CC[C@@H](O2)[C@@H](C)C(=O)O1,–,0.562 µM (active)
CO[C@@]12[C@@H](COC(N)=O)C3=C(C(=O)C(C)=C(N)C3=O)N1C[C@@H]1N[C@@H]12,inactive,–
COC(=O)[C@H](CC(C)C)NS(=O)(=O)c1c(F)cccc1F,inactive,–
CCOC(=O)Cn1c(=O)sc2cccc(Cl)c21,inactive,–
COc1ccc(-c2c(C)cc3oc(=O)cc(-c4ccccc4)c3c2C)cc1F,inactive,–
COc1ccccc1-c1nc(NCCNC(C)=O)c2ccccc2n1,inactive,–
COc1cccc([C@@H]2Oc3ccc(Br)cc3C(=O)[C@H]2OC(=O)NCc2ccc3c(c2)OCO3)c1,inactive,–
NCCC[C@H](N)CC(=O)N[C@H]1CNC(=O)[C@H]([C@H]2C[C@H](O)NC(N)=N2)NC(=O)/C(=C/NC(N)=O)NC(=O)[C@H](CO)NC(=O)[C@H](CO)NC1=O (β3hOrn-[Dap]SS[ΔAla(Z-3-ureido)][X15]; lactam 1-C),inactive,–
O=C(Nc1ccc(O)cc1)c1ccccc1O,inactive,–
COC(C)C(C(=O)OCC1=CCN2CC[C@H](O)[C@@H]12)C(C)C (stereo partly specified),inactive,–

Compound,"activity change, negative = inhibition",Potency
Brc1ccc(C2=NCCC(c3ccccc3)O2)cc1 (stereo unspecified),inactive,–
Fc1ccc(C(OCCN2CCN(C/C=C\c3ccccc3)CC2)c2ccc(F)cc2)cc1,–,28.2 µM (active)
CC(C)[C@@H](OCc1ccccc1)[C@H](C)C=NOC[C@@H](C)[C@H](OCc1ccccc1)C(C)C,8.86% [at 8.59 µM],–
CCCCC/C=C\C/C=C\C/C=C\CCCCCCC(N)=O,inactive,–
O=c1cc(CN2CCCCCCC2)c2c(ccc3ccccc32)o1,inactive,–
CN(C)CCc1c[nH]c2ccc(Cn3cncn3)cc12,inactive,–
CO[C@@H]1C[C@@H](C[C@H]2CC[C@H](C)[C@@H]([C@@H](C)C(=O)O)O2)O[C@]2(O[C@](C)([C@H]3CC[C@@](C)(C4OC([C@H]5O[C@@](O)(CO)[C@H](C)C[C@@H]5C)C[C@@H]4C)O3)C[C@H]2C)[C@@H]1C (stereo partly specified),–,3.16 µM (active)
CCCCC/C=C\C[C@H](O)/C=C/C=C/C=C/[C@@H](O)CCCC(=O)O,inactive,–
CC(=O)OC[C@H]1O[C@H](C#CCCCc2ccccc2)C=C[C@H]1OC(C)=O,-26.7% [at 8.59 µM],–
CC1(C)S[C@@H]2[C@H](N=CN3CCCCCC3)C(=O)N2[C@H]1C(=O)O,inactive,–
COC(=O)CC1c2ccccc2C(Cc2ccc(OC)cc2)=C(C)N1C(=O)OC (stereo unspecified),25.9% [at 8.59 µM] and -25.2% [at 8.59 µM],–
COC(=O)C(C(=O)OC)C1c2ccccc2C=C(C2CC2)N1C(=O)OC (stereo unspecified),inactive,–
Cc1ccc(-c2ccnc(-n3ncc(C(=O)N(C)Cc4cccc5ncccc45)c3C3CC3)n2)o1,inactive,–
COC(=O)C1=C(C(=O)OC)[C@@H]2N(C)c3ccccc3[C@@]23C[C@@H](C(=O)OC)N(C(=O)c2ccco2)C3=N1,11.9% [at 8.59 µM],–
CC(=O)OCC(=O)[C@@]1(O)CCC2C3CCC4=CC(=O)CC[C@@]4(C)[C@]3(F)C(O)C[C@]21C (stereo partly specified),inactive,–
CS(=O)(=O)c1ccc(Oc2nccc(-c3c(-c4ccc(F)cc4)ncn3C3CCNCC3)n2)cc1,inactive,–
COC1=C[C@H](C(=O)NCc2ccccc2)[C@@]2(C)Cc3ccccc3[C@@H]2CC1=O,-4.25% [at 8.59 µM],–
CCOc1ccc(NS(=O)(=O)c2ccc(N)cc2)nn1,inactive,–
C=CCOC(=O)N[C@@H](CC(C)C)C(C(=O)OC)=C(C)NCc1ccccc1,-29.4% [at 8.59 µM],–
CCCCCCCC/C=C\CCCCCCCC(=O)NCC(=O)O,inactive,–
O=C(C1CCCCC1)N1C[C@@H](n2cc(C3CC3)nn2)[C@@H](O)C[C@@H]1c1ccccc1,inactive,–
CCCCCCCC1=Cc2ccc(F)cc2C(C(C(=O)OC)C(=O)OC)N1C(=O)OC (stereo unspecified),inactive,–
Nc1nc2c(nc(Cl)n2C2OC(CO)C(O)C2O)c(=O)[nH]1 (stereo unspecified),inactive,–
COc1c(O)c2c(=O)cc(OC)c3c4c(OC)cc(=O)c5c(O)c(OC)c6c(c(c1C[C@@](C)(O)[C@H]6C(C)=O)c23)c54,–,35.5 µM (active)
